Here are results for six compounds from PubChem BioAssay (EPA / NIEHS).

For experiment [1], the target named is Paired box protein Pax-6 (Homo sapiens) (UniProt P26367). Description: ATG_Pax6_CIS: Attagene CIS-FACTORIAL HepG2 Assay for human Paired Box 6 (PAX6) (AID 2282956). The conditions noted are these: HepG2 CIS-FACTORIAL PAX6 reporter transcription, RNA readout; actives raise or lower the signal. In short, it runs like this:
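Values derive from bidirectional curve fitting of reporter mRNA signal relative to DMSO. HepG2 cells bearing transfected cis-regulated MRTUs were exposed for 24 h; transcripts were read by RT-PCR and capillary electrophoresis.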

Experiment [2] in a line: ATG_PXRE_CIS: Attagene CIS-FACTORIAL HepG2 Assay for human Pregnane X Receptor Element (PXRE) (AID 2282957). The note with it: HepG2 Attagene CIS-FACTORIAL PXRE reporter, mRNA; actives raise or lower the signal. In outline:
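Using HepG2 transfected with multiple reporter transcription units, endogenous factor-driven transcription was scored as reporter mRNA after 24 h exposure.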

A short description of experiment [3]: ATG_RORE_CIS: Attagene CIS-FACTORIAL HepG2 Assay for human RAR-related Orphan Receptor Element (RORE) (AID 2282959). The note with it: HepG2 Attagene cis-factorial RORE reporter, mRNA; actives raise or lower the signal. In short, it runs like this:
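A 24-hour exposure of transfected HepG2 hepatoma cells precedes RNA isolation and reporter RT-PCR. Labeled products are digested with HpaI and resolved by capillary electrophoresis, with gain or loss of signal scored relative to DMSO.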

Experiment [4] can be described thus: ATG_Sox_CIS: Attagene CIS-FACTORIAL HepG2 Assay for human SRY-box transcription factor (SOX) (AID 2282960). The note with it: HepG2 Attagene cis-factorial SOX reporter, mRNA; actives raise or lower the signal. In short, it runs like this: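 HepG2, cis reporter units, 24 h exposure. Reporter mRNA: RT-PCR → FAM labelling → HpaI → CE fluorescence. Bidirectional fit vs DMSO.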

In experiment [5] the target is Transcription factor Sp1 (Homo sapiens) (UniProt P08047). The experiment can be described thus: ATG_Sp1_CIS: Attagene CIS-FACTORIAL HepG2 Assay for human Specificity Protein 1 (Sp1) (AID 2282961). The conditions noted are these: HepG2 Sp1 cis-reporter transcription, actives raise or lower the signal. In outline:
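Liver-derived HepG2 cells, cis-element reporter library, 24 h treatment; RNA isolated, cDNA amplified with reporter-specific primers, FAM-labeled fragments sized on capillary analyzer. DMSO baseline, bidirectional curve fit.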

Experiment [6] in a line: ATG_SREBP_CIS: Attagene CIS-FACTORIAL HepG2 Assay for human Sterol Regulatory Element Binding (SREBP) (AID 2282962). The conditions noted are these: HepG2 Attagene cis-factorial SREBP reporter, mRNA; actives raise or lower the signal. In outline: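 Values derive from bidirectional curve fitting with DMSO as baseline. The underlying measurement is reporter mRNA from cis-element-regulated units in transiently transfected HepG2, quantified by RT-PCR and capillary electrophoresis after 24 h exposure.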

For experiment [7], the target named is Signal transducer and activator of transcription 3 (Homo sapiens) (UniProt P40763). The experiment can be described thus: ATG_STAT3_CIS: Attagene CIS-FACTORIAL HepG2 Assay for human Signal Transducer and Activator of Transcription 3 (STAT3) (AID 2282963). The conditions noted are these: HepG2, Attagene cis-factorial STAT3 reporter transcription; actives raise or lower the signal. In short, it runs like this:
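Cis-factorial format: endogenous transcription factors in HepG2 drive transfected reporter units. After 24 h treatment, reporter RNA was reverse-transcribed, amplified, FAM-labelled and HpaI-digested before CE analysis; activity scored in both directions against DMSO.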

Experiment [8] is described as follows: ATG_TA_CIS: Attagene CIS-FACTORIAL HepG2 Assay for human TA Basal Promoter (AID 2282964). The conditions noted are these: HepG2 Attagene CIS-factorial TA basal promoter reporter; actives raise or lower the signal. In short, it runs like this: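 Background internal-marker endpoint from a 52-component HepG2 cis-reporter panel. Cells treated 24 h; reporter transcripts quantified via RT-PCR and CE fluorescence against DMSO baseline.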

Experiment [9] is described as follows: ATG_TCF_b_cat_CIS: Attagene CIS-FACTORIAL HepG2 Assay for human T-Cell-Factor with beta-catenin (TCF/b-cat) (AID 2282965). The note with it: HepG2 TCF/beta-catenin cis-reporter transcription, actives raise or lower the signal. In short, it runs like this:
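Endogenous transcription factor activity is captured through cis-promoter reporter constructs transiently introduced into human HepG2 liver cells. Induced reporter mRNA is measured after 24 h and fitted bidirectionally relative to DMSO.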

A short description of experiment [10]: ATG_TAL_CIS: Attagene CIS-FACTORIAL HepG2 Assay for human TAL Basal Promoter (AID 2282966).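 Further: background control endpoint measuring basal TAL promoter reporter mRNA not a specific factor.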 The conditions noted are these: HepG2 Attagene cis-factorial TAL promoter reporter; actives raise or lower the signal. In outline:
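After 24 hours of chemical exposure, transfected HepG2 cells yielded RNA that was converted to 6-FAM-labelled, HpaI-digested reporter fragments for capillary electrophoresis. Values derive from bidirectional fitting against DMSO controls.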

The nature of experiment [11]: ATG_TGFb_CIS: Attagene CIS-FACTORIAL HepG2 Assay for human Transforming Growth Factor (TGF) (AID 2282967). The note with it: HepG2 Attagene CIS TGFb reporter, mRNA transcription; actives raise or lower the signal. In short, it runs like this:
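Liver HepG2 line, cis-factorial reporter panel, 24 h dosing. Quantitation: RT-PCR products labeled with 6-FAM, cut with HpaI, resolved by capillary electrophoresis; DMSO-referenced bidirectional analysis.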

Experiment [12] can be described thus: ATG_VDRE_CIS: Attagene CIS-FACTORIAL HepG2 Assay for human Vitamin D Receptor Element (VDRE) (AID 2282968). The note with it: HepG2 VDRE cis-reporter transcription, actives raise or lower the signal. In short, it runs like this:
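Measures endogenous factor activity through cis-element-driven reporter transcripts in transiently transfected HepG2. Cells are treated 24 h; reporter mRNA is quantified by RT-PCR and capillary electrophoresis; fitting is bidirectional.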

Experiment [13] concerns the target Nuclear receptor subfamily 1 group I member 3 (Homo sapiens) (UniProt Q14994). Description: ATG_CAR_TRANS: Attagene TRANS-FACTORIAL HepG2 Assay for human Constitutive Androstane Receptor (CAR) (AID 2282969; active means hit-call score of the fitted dose curve at least 0.9, where 1 is the maximum;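 further: activators raise reporter mRNA above DMSO so AC50 marks induction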). The conditions noted are these: HepG2 Attagene TRANS-FACTORIAL CAR reporter. In short, it runs like this:
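Signal is reporter mRNA induction relative to DMSO, measured 24 h after dosing by RT-PCR with fluorescent primer extension and capillary electrophoresis. Human HepG2 liver cells carried transiently transfected chimeric NR-Gal4/GAL4-UAS reporter constructs.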

Experiment [14] concerns the target Estrogen receptor (Homo sapiens) (UniProt P03372). Description: ATG_ERa_TRANS: Attagene TRANS-FACTORIAL HepG2 Assay for human Estrogen Receptor alpha (ERa) (AID 2282970; active means hit-call score of the fitted dose curve at least 0.9, where 1 is the maximum). The conditions noted are these: HepG2 Attagene TRANS ERa GAL4 reporter, mRNA. In outline:
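Liver-derived HepG2 cells expressing chimeric nuclear receptor-Gal4 proteins from transient transfection were exposed for 24 hours. Gain of reporter mRNA signal versus DMSO, read by capillary electrophoresis of FAM-labelled PCR products, was recorded.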

The target of experiment [15] is X-box-binding protein 1 (Homo sapiens) (UniProt P17861). The experiment can be described thus: ATG_Xbp1_CIS: Attagene CIS-FACTORIAL HepG2 Assay for human X-box Binding Protein 1 (XBP1) (AID 2282972). The note with it: HepG2 XBP1 cis-element reporter, Attagene multiplex; actives raise or lower the signal. In short, it runs like this: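 Human hepatoma HepG2, cis-element reporter system, 24 h treatment; mRNA quantified by RT-PCR/CE fluorescence; fit relative to DMSO.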

Experiment [16] can be described thus: ATG_M_19_TRANS: Attagene TRANS-FACTORIAL HepG2 Assay for M19 Transcription Factor (Internal Marker) (AID 2282974; active means hit-call score of the fitted dose curve at least 0.9, where 1 is the maximum). The note with it: HepG2 Attagene TRANS-FACTORIAL M19 internal marker reporter. In short, it runs like this:
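Transfected HepG2 (GAL4-UAS MRTUs), 24 h compound, TriZol RNA, DNase-treated RT, reporter PCR, FAM label, HpaI digest, CE fluorescence; gain vs DMSO.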

Experiment [17] can be described thus: ATG_GAL4_TRANS: Attagene TRANS-FACTORIAL HepG2 Assay for GAL4 (Internal Marker) (AID 2282976; active means hit-call score of the fitted dose curve at least 0.9, where 1 is the maximum). The note with it: HepG2 Attagene TRANS GAL4 internal marker reporter. In outline: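 First, HepG2 cells were transfected with reporter units under GAL4-UAS control. Next, they were treated with chemical for 24 h. Finally, RNA was reverse-transcribed, PCR-amplified, FAM-labelled and resolved by capillary electrophoresis, with induction scored against DMSO.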

Experiment [18] can be described thus: ATG_PPRE_CIS: Attagene CIS-FACTORIAL HepG2 Assay for human Peroxisome Proliferator-activated Response Element (PPRE) (AID 2282958). The note with it: HepG2 PPRE cis-element reporter, Attagene transcription factor profiling; actives raise or lower the signal. In short, it runs like this:
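PPRE activity in HepG2: transient cis-reporter transfection, 24 h compound incubation, reporter mRNA by RT-PCR and CE fluorescence; gain/loss fitted against DMSO.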

The structures appear in SMILES notation. Records with an inconclusive call do not appear. The source made the active and inactive calls. How the source made its calls, unless noted: active means hit-call score of the fitted dose curve at least 0.9, where 1 is the maximum; inactive means score below 0.9.

Sequence of Transcription factor Sp1 (Homo sapiens) (P08047 whole entry, looked up, the tested form may be a part): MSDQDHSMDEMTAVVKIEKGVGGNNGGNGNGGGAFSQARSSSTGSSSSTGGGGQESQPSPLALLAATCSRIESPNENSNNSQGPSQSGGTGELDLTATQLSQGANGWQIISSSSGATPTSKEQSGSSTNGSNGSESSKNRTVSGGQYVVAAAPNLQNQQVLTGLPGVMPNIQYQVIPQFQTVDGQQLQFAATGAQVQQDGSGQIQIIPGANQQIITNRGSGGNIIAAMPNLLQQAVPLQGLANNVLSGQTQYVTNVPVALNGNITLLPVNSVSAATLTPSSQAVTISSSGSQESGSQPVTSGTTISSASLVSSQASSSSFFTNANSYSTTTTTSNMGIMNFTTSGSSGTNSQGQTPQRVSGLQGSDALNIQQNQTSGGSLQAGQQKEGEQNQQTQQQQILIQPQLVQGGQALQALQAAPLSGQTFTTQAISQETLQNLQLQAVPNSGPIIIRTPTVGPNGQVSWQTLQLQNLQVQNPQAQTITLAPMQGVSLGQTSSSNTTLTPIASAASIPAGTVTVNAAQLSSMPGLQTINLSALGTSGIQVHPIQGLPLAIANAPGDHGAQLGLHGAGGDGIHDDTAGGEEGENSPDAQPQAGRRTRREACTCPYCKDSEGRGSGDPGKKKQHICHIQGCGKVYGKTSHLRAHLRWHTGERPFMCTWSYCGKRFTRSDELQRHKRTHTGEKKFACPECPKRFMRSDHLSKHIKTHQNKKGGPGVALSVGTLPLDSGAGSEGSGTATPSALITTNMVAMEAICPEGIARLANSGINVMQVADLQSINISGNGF
Sequence of Estrogen receptor (Homo sapiens) (P03372 whole entry, looked up, the tested form may be a part): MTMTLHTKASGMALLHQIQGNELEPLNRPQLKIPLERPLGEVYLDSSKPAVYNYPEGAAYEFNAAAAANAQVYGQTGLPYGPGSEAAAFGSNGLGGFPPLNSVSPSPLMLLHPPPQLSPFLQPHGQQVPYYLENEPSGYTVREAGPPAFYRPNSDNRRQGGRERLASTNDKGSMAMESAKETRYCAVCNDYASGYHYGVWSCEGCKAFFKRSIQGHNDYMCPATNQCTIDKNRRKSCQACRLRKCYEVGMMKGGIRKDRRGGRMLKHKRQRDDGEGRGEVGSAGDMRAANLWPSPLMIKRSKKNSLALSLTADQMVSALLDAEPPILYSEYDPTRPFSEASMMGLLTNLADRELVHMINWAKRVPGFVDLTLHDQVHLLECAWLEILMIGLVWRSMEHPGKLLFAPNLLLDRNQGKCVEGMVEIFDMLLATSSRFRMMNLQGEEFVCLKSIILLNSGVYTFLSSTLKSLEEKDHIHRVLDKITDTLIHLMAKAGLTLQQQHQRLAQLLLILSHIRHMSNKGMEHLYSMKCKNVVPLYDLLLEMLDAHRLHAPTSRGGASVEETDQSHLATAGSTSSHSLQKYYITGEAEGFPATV
Sequence of Nuclear receptor subfamily 1 group I member 3 (Homo sapiens) (Q14994 whole entry, looked up, the tested form may be a part): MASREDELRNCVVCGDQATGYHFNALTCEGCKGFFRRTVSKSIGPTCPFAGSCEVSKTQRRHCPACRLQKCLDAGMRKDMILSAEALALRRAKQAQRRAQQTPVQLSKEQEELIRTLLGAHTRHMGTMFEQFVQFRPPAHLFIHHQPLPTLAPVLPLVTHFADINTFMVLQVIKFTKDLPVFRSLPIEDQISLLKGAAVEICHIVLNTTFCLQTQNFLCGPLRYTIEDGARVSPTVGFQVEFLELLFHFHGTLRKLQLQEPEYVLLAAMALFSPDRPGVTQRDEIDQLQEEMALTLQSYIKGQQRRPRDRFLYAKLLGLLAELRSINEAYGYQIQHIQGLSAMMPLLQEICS
Sequence of X-box-binding protein 1 (Homo sapiens) (P17861 whole entry, looked up): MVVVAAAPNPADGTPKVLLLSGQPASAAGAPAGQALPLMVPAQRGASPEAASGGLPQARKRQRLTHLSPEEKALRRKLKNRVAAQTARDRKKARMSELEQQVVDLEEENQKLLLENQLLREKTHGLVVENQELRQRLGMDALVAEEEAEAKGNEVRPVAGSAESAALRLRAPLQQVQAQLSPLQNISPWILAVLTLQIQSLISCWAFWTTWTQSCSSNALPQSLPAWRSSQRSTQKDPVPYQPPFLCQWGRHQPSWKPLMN
Sequence of Paired box protein Pax-6 (Homo sapiens) (P26367 whole entry, looked up): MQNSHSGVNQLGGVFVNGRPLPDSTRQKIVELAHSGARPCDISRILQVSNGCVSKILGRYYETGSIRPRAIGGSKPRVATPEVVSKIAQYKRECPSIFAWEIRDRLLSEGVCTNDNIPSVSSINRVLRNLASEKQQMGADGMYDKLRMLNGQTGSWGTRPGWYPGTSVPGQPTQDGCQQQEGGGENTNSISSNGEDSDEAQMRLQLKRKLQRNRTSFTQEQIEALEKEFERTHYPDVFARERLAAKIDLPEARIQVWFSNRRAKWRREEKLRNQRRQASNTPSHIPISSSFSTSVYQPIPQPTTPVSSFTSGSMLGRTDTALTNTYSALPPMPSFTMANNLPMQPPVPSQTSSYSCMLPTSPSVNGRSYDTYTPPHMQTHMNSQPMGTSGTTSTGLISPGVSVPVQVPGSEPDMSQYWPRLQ
Sequence of Signal transducer and activator of transcription 3 (Homo sapiens) (P40763 whole entry, looked up): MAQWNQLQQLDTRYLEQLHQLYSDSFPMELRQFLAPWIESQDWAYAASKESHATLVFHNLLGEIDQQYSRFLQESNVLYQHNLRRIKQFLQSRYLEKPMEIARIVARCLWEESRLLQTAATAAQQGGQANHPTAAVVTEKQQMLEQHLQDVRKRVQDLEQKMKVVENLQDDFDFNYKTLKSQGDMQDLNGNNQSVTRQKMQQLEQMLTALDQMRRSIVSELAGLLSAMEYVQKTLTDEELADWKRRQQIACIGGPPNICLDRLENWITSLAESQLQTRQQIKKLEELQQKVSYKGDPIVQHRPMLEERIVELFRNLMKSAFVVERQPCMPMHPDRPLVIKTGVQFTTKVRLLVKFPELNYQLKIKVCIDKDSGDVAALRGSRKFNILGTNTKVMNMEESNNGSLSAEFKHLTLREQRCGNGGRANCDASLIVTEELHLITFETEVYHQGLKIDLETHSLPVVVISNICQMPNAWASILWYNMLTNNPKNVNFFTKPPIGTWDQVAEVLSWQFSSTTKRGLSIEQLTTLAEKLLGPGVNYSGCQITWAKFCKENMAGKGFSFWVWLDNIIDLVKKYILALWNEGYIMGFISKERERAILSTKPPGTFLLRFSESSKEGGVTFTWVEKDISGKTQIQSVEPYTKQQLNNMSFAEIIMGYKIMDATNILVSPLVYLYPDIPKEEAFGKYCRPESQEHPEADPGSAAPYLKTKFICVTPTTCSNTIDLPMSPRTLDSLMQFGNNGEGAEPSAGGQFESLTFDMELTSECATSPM

On to `O=C1CCCCCCCCCCC(=O)OCCO1`, for which the compound was classed as inactive in experiment [1], in experiment [2], in [3], in experiment [4], in experiment [5] and in [6]. Besides, the compound was classed as inactive in experiment [7], in experiment [8], in experiment [9], in experiment [10], in [11] and in experiment [12]. In addition, the compound was called inactive in experiment [13], in experiment [14], in experiment [15], in [16] and in experiment [17].

In general, AC50 refers to the concentration giving half of the maximal activity seen. Regarding `CC(C)CCCCCOC(=O)CCS`, the outcome in [1], in [18], in experiment [6], in experiment [7], in experiment [8] and in experiment [9] was inactive. For the same compound, the compound was called inactive in experiment [10], in [11], in experiment [12], in [14], in experiment [15] and in experiment [16]. Besides, in experiment [2], the AC50 was 6.6 µM (active).

As to `O=C1OC(=O)c2cc(Oc3ccc4c(c3)C(=O)OC4=O)ccc21`, the result in [1], in [2], in [3], in experiment [4], in [5] and in [6] was inactive. Moreover, the call in experiment [7], in [8], in experiment [9], in experiment [10], in experiment [11] and in [12] was inactive. The outcome in experiment [15] and in [17] was inactive.

On to `O=c1c2ccccc2oc2ccccc12`, for which the call in experiment [1], in experiment [3], in [4], in experiment [5], in experiment [6] and in experiment [7] was inactive. The call in experiment [8], in experiment [9], in experiment [10], in experiment [11], in experiment [12] and in experiment [13] was inactive. Further, the compound was classed as inactive in experiment [15], in [16] and in experiment [17]. Further, the half-maximal activity concentration (AC50) in [2] is 27.1 µM (active); in experiment [14] it was 27.8 µM (active).

`OC1OCCOC1O` (centres undefined): the compound was called inactive in [1], in experiment [2], in experiment [3], in [4], in [5] and in experiment [6]. For the same compound, the compound was called inactive in [7], in [8], in experiment [9], in experiment [10], in [11] and in experiment [12]. Further, the compound was classed as inactive in [13], in experiment [14], in experiment [15] and in experiment [17].

As to `C=C[C@](C)(O)CC[C@@H]1[C@@]2(C)CCCC(C)(C)[C@@H]2CC[C@@]1(C)O`, the compound was called inactive in experiment [1], in [18], in experiment [4], in experiment [5], in [6] and in experiment [7]. The call in experiment [9], in experiment [10], in [12], in experiment [14] and in experiment [15] was inactive. Besides, the AC50 in experiment [2] was 0.357 µM (active).
